From PubChem BioAssay (NCATS)
Inconclusive results are not listed. Entries that show only a call come without a potency. Unmarked numbers belong to inactive results. The source made the active and inactive calls. Calls come from the whole dose curve; as a rule, active = well fitted curve in the direction sought with a large enough effect; inconclusive = small, poorly fitted or top-dose-only effect, or another doubt; inactive = no such curve, though single readings can be large; an effect the other way counts as inactive or inconclusive.

Legend:
[1] = qHTS of pediatric cancer cell lines to identify multiple opportunities for drug repurposing: Primary screen for A673 cells (AID 1347092); note: nearly all actives have a fitted effect of over 45% in size; note: potency is the fitted concentration of half-maximal effect
Outline: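 Luminescence from CellTiter-Glo, taken after 15 min at room temperature, served as the proxy for metabolically active cells following 48 h treatment. Both potency and efficacy were taken from curves fitted to the titration data.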

[2] = qHTS of pediatric cancer cell lines to identify multiple opportunities for drug repurposing: Primary screen for SK-N-MC cells (AID 1347093); note: potency is the fitted concentration of half-maximal effect
Outline: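 Metabolically active cells were quantified by ATP-dependent luminescence (CellTiter-Glo, 15 min at room temperature) following 48 h treatment. Cells had been plated at 500-1,000 per well and settled for 5 h beforehand.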

[3] = qHTS of pediatric cancer cell lines to identify multiple opportunities for drug repurposing: Primary screen for BT-37 cells (AID 1347094); note: potency is the fitted concentration of half-maximal effect
Outline: (§1)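 ATP-based luminescence (CellTiter-Glo) quantifies viability after a 48-hour exposure. Compounds are dosed across 8 or 11 final concentrations; DMSO and 2.3 µM bortezomib serve as controls.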

[4] = qHTS of pediatric cancer cell lines to identify multiple opportunities for drug repurposing: Primary screen for NB-EBc1 cells (AID 1347095)
Outline: as §1

[5] = qHTS of pediatric cancer cell lines to identify multiple opportunities for drug repurposing: Primary screen for U-2 OS cells (AID 1347096); note: nearly all actives have a fitted effect of over 50% in size; note: potency is the fitted concentration of half-maximal effect
Outline: (§2)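 Viability after 48 h compound treatment at 37C, 500-1,000 cells/well, read as ATP luminescence with CellTiter-Glo. Primary screens used 11-point (MIPE, 0.78 nM-46 µM) or 8-point (NPC, 0.59 nM-46 µM) final concentrations; follow-up screens used 11-point dilutions.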

[6] = qHTS of pediatric cancer cell lines to identify multiple opportunities for drug repurposing: Primary screen for SK-N-SH cells (AID 1347098); note: nearly all actives have a fitted effect of over 65% in size; note: potency is the fitted concentration of half-maximal effect
Outline: (§3)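 Cells (500-1,000/well) rested 5 h, then received compounds for 48 h; metabolically active cells were measured by CellTiter-Glo luminescence. Final concentrations spanned up to 46 µM (MIPE, 11-point) or 0.59 nM-46 µM (NPC, 8-point) in primary screens, 11-point in follow-ups.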

[7] = qHTS of pediatric cancer cell lines to identify multiple opportunities for drug repurposing: Primary screen for NB1643 cells (AID 1347099); note: nearly all actives have a fitted effect of over 50% in size; note: potency is the fitted concentration of half-maximal effect
Outline: as §1

[8] = qHTS of pediatric cancer cell lines to identify multiple opportunities for drug repurposing: Primary screen for LAN-5 cells (AID 1347100)
Outline: as §2

[9] = qHTS of pediatric cancer cell lines to identify multiple opportunities for drug repurposing: Primary screen for BT-12 cells (AID 1347101); note: nearly all actives have a fitted effect of over 25% in size; note: potency is the fitted concentration of half-maximal effect
Outline: as §3

[10] = qHTS of pediatric cancer cell lines to identify multiple opportunities for drug repurposing: Primary screen for OHS-50 cells (AID 1347103); note: nearly all actives have a fitted effect of over 40% in size; note: potency is the fitted concentration of half-maximal effect
Outline: as §3

[11] = qHTS of pediatric cancer cell lines to identify multiple opportunities for drug repurposing: Primary screen for RD cells (AID 1347104); note: nearly all actives have a fitted effect of over 55% in size; note: potency is the fitted concentration of half-maximal effect
Outline: as §1

[12] = qHTS of pediatric cancer cell lines to identify multiple opportunities for drug repurposing: Primary screen for MG 63 (6-TG R) cells (AID 1347105); note: nearly all actives have a fitted effect of over 50% in size; note: potency is the fitted concentration of half-maximal effect
Outline: as §1

[13] = qHTS of pediatric cancer cell lines to identify multiple opportunities for drug repurposing: Primary screen for control Hh wild type fibroblast cells (AID 1347106);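 note: series mostly up to about 46 µM; a drop in luminescence marks cytotoxicity and a rise apparent proliferation; nearly all actives have a fitted effect of over 55% in size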
Outline: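 Cells (500-1,000/well) in growth media were settled 5 h at 37 degrees C, then given compounds for 48 h. Viability was read as CellTiter-Glo luminescence. Primary runs used MIPE at 11 points (0.78 nM-46 µM) and NPC at 8 points (0.59 nM-46 µM); follow-ups used 11 points.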

[14] = qHTS of pediatric cancer cell lines to identify multiple opportunities for drug repurposing: Primary screen for Rh30 cells (AID 1347107); note: series mostly up to about 46 µM; nearly all actives have a fitted effect of over 75% in size
Outline: as §2

[15] = qHTS of pediatric cancer cell lines to identify multiple opportunities for drug repurposing: Primary screen for Rh41 cells (AID 1347108); note: nearly all actives have a fitted effect of over 70% in size; note: potency is the fitted concentration of half-maximal effect
Outline: as §1

[16] = qHTS of pediatric cancer cell lines to identify multiple opportunities for drug repurposing: Primary screen for Saos-2 cells (AID 1347097); note: nearly all actives have a fitted effect of over 40% in size; note: potency is the fitted concentration of half-maximal effect
Outline: as §1

[17] = qHTS of pediatric cancer cell lines to identify multiple opportunities for drug repurposing: Primary screen for Rh18 cells (AID 1347102); note: nearly all actives have a fitted effect of over 65% in size; note: potency is the fitted concentration of half-maximal effect
Outline: as §2

| Structure (SMILES) | Potency [1] | Potency [2] | Potency [3] | Potency [4] | Potency [5] | Potency [6] | Potency [7] | Potency [8] | Potency [9] | Potency [10] | Potency [11] | Potency [12] | outcome [13] | Potency [14] | Potency [15] | Potency [16] | Potency [17] |
| --- | --- | --- | --- | --- | --- | --- | --- | --- | --- | --- | --- | --- | --- | --- | --- | --- | --- |
| C[C@@H](O)[C@H]1C(=O)N2C(C(=O)O)=C(SCCN=CN)C[C@H]12 | inactive | inactive | inactive | inactive | inactive | inactive | inactive | inactive | inactive | inactive | inactive | inactive | inactive | inactive | inactive |  |  |
| CC(=O)OC(C)C[N+](C)(C)C (stereo not drawn) | inactive |  | inactive | inactive | inactive | inactive | inactive | inactive | inactive | inactive | inactive |  | inactive | inactive | inactive | inactive | inactive |
| CC(C)COCC(CN(Cc1ccccc1)c1ccccc1)N1CCCC1 (stereo not drawn) | 26.6 µM (active) | 16.8 µM (active) | 27.6 µM (active) |  |  | 27.3 µM (active) | 29.9 µM (active) |  |  | 19.5 µM (active) | 26.6 µM (active) |  | inactive |  |  | 26.6 µM (active) |  |
| CCCCCN(CCCCC)C(=O)C(CCC(=O)O)NC(=O)c1ccc(Cl)c(Cl)c1 (stereo not drawn) | inactive |  | inactive | inactive | inactive | inactive | inactive | inactive | inactive | inactive | inactive | inactive | inactive | inactive | inactive | inactive | inactive |
| CNC1(C)C2CCC(C2)C1(C)C (stereo not drawn) | inactive | inactive | inactive | inactive | inactive | inactive | inactive | inactive | inactive | inactive | inactive | inactive | inactive | inactive | inactive |  | inactive |
| CC(=O)Nc1nnc(S(N)(=O)=O)s1 | inactive | inactive | inactive | inactive | inactive | inactive | inactive | inactive | inactive | inactive | inactive | inactive | inactive | inactive | inactive |  | inactive |
| CC(=O)[C@]1(O)Cc2c(O)c3c(c(O)c2[C@@H](O[C@H]2C[C@H](N)[C@H](O)[C@H](C)O2)C1)C(=O)c1ccccc1C3=O | 0.422 µM (active) | 0.237 µM (active) | 0.174 µM (active) |  | 6.68 µM (active) | 0.433 µM (active) | 0.376 µM (active) |  | 0.55 µM (active) | 1.1 µM (active) | 1.06 µM (active) | 2.11 µM (active) |  | inactive | 0.841 µM (active) | 3.35 µM (active) | 0.422 µM (active) |
| CCCN(CCC)CCc1cccc2c1CC(=O)N2 | inactive | inactive | inactive | inactive | inactive | inactive | inactive | inactive | inactive | inactive | inactive | inactive | inactive | inactive | inactive |  | inactive |
| Nc1ncn([C@@H]2O[C@H](CO)[C@@H](O)[C@H]2O)c(=O)n1 | 6.68 µM (active) | 21.1 µM (active) | 12.3 µM (active) |  |  |  | 7.5 µM (active) |  | 8.71 µM (active) | 24.6 µM (active) | 8.41 µM (active) | inactive |  | inactive |  |  |  |
| CCCCNC(=O)NS(=O)(=O)c1ccc(C)cc1 | inactive |  | inactive | inactive | inactive | inactive | inactive | inactive | inactive | inactive | inactive | inactive | inactive | inactive | inactive | inactive | inactive |
| C#CCN(C)CCCOc1ccc(Cl)cc1Cl | inactive | inactive | inactive | inactive | inactive | inactive | inactive | inactive | inactive |  | inactive | inactive | inactive | inactive | inactive |  | inactive |
| CC(N=C(NC#N)Nc1ccncc1)C(C)(C)C (stereo not drawn) | inactive | inactive | inactive | inactive | inactive |  | inactive | inactive | inactive |  | inactive | inactive | inactive | inactive | inactive | inactive | inactive |
| O=C(CCNNC(=O)c1ccncc1)NCc1ccccc1 | inactive |  | inactive | inactive | inactive | inactive | inactive | inactive | inactive | inactive | inactive | inactive | inactive | inactive | inactive | inactive |  |
| OC(CCN1CCCCC1)(c1ccccc1)C1CCCCC1 (stereo not drawn) | inactive | inactive |  | inactive | inactive |  | inactive | inactive |  |  |  | inactive | inactive | inactive | inactive |  |  |
| CC(C)(Oc1ccc(CCNC(=O)c2ccc(Cl)cc2)cc1)C(=O)O | inactive | inactive | inactive | inactive | inactive | inactive | inactive | inactive | inactive | inactive | inactive | inactive | inactive | inactive | inactive |  | inactive |
